Binding signal data for 14 sequences are collected here from paper PMC11006913.

Where a chain is given by its changes, count along the chain named.

Common to all, as to test: PBM; 200 nM protein, PBS
Common to all, as to conditions: dsDNA, one strand shown

For assay [1], the target named is CRX (Homo sapiens, UniProt O43186 26-111).
Assay [2] concerns the target PRRX1 (Homo sapiens, UniProt P54821 80-166, F113S).
For assay [3], the target named is HOXB6 (Homo sapiens, UniProt P17509 132-218, K202E).
For assay [4], the target named is HOXA2 (Homo sapiens, UniProt O43364 129-215, R185T).
For assay [5], the target named is CRX (Homo sapiens, UniProt O43186 26-111, E42D).
For the next assay, the target named is PITX2 (Homo sapiens, UniProt Q99697 72-157).
For assay [6], the target named is HOXA2 (Homo sapiens, UniProt O43364 129-215, R185K).
The target of assay [7] is HOXA2 (Homo sapiens, UniProt O43364 129-215, Y150S).
The target in assay [8] is CRX (Homo sapiens, UniProt O43186 26-111, R41L).
Assay [9] concerns the target PRRX1 (Homo sapiens, UniProt P54821 80-166).
Assay [10] deals with HOXA2 (Homo sapiens, UniProt O43364 129-215).
In assay [11] the target is HOXB6 (Homo sapiens, UniProt P17509 132-218).
The target of assay [12] is ALX1 (Homo sapiens, UniProt Q15699 118-204, L144V).
Assay [13] addresses ALX1 (Homo sapiens, UniProt Q15699 118-204, L144R).
Assay [14] deals with ALX1 (Homo sapiens, UniProt Q15699 118-204).
Assay [15] addresses T1, NKX2-6 (Homo sapiens, UniProt A6NCS4 118-204).
T1 sequence: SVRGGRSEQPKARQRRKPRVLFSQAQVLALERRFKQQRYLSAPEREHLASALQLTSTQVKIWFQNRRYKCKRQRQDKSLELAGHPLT

The target of assay [16] is T2, NKX2-6 (Homo sapiens, UniProt A6NCS4 118-204, F151L).
T2 sequence: T1 sequence with F34L

The target in assay [17] is ALX3 (Homo sapiens, UniProt O95076 139-225, N203Q).
For assay [18], the target named is ALX3 (Homo sapiens, UniProt O95076 139-225).
Assay [19] deals with ALX3 (Homo sapiens, UniProt O95076 139-225, L168Q).
The target in assay [20] is ALX3 (Homo sapiens, UniProt O95076 139-225, L168V).
Assay [21] addresses ALX3 (Homo sapiens, UniProt O95076 139-225, N203S).
Assay [22] concerns the target MSX2 (Homo sapiens, UniProt P35548 130-214, R199I).
The target of assay [23] is MSX2 (Homo sapiens, UniProt P35548 130-214).
For assay [24], the target named is MSX2 (Homo sapiens, UniProt P35548 130-214, F161Y).
MSX2 (Homo sapiens, UniProt P35548 130-214, F161Y), sequence (P35548 130-214 F161Y): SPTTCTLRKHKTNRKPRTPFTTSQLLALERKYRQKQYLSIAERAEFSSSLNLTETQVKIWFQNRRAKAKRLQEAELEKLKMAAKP

CRX (Homo sapiens, UniProt O43186 26-111), sequence (O43186 26-111): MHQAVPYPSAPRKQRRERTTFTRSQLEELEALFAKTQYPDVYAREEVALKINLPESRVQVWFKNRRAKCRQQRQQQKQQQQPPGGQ
CRX (Homo sapiens, UniProt O43186 26-111, R41L), sequence (O43186 26-111 R41L): as the sequence (O43186 26-111) above, with R16L counted along it
CRX (Homo sapiens, UniProt O43186 26-111, E42D), sequence (O43186 26-111 E42D): as the sequence (O43186 26-111) above, with E17D counted along it
ALX1 (Homo sapiens, UniProt Q15699 118-204, L144V), sequence (Q15699 118-204 L144V): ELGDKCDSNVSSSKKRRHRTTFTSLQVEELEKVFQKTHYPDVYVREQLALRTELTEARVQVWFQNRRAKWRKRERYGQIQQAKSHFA
ALX3 (Homo sapiens, UniProt O95076 139-225, L168V), sequence (O95076 139-225 L168V): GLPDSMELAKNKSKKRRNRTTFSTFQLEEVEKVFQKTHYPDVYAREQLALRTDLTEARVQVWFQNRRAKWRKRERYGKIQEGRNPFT
HOXA2 (Homo sapiens, UniProt O43364 129-215, R185T), sequence (O43364 129-215 R185T): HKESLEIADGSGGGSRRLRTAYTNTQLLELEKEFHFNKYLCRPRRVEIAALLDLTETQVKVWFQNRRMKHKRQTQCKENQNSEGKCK
ALX1 (Homo sapiens, UniProt Q15699 118-204, L144R), sequence (Q15699 118-204 L144R): as the sequence (Q15699 118-204 L144V) above, with V27R counted along it
HOXA2 (Homo sapiens, UniProt O43364 129-215, Y150S), sequence (O43364 129-215 Y150S): as the sequence (O43364 129-215 R185T) above, with Y22S, T57R counted along it
MSX2 (Homo sapiens, UniProt P35548 130-214), sequence (P35548 130-214): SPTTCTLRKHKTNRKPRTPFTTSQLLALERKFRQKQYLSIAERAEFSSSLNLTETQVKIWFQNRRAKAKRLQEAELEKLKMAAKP
ALX1 (Homo sapiens, UniProt Q15699 118-204), sequence (Q15699 118-204): as the sequence (Q15699 118-204 L144V) above, with V27L counted along it
ALX3 (Homo sapiens, UniProt O95076 139-225), sequence (O95076 139-225): as the sequence (O95076 139-225 L168V) above, with V30L counted along it
ALX3 (Homo sapiens, UniProt O95076 139-225, N203Q), sequence (O95076 139-225 N203Q): as the sequence (O95076 139-225 L168V) above, with V30L, N65Q counted along it
HOXB6 (Homo sapiens, UniProt P17509 132-218, K202E), sequence (P17509 132-218 K202E): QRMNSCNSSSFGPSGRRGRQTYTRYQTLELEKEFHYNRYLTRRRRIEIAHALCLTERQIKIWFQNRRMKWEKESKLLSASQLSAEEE
HOXA2 (Homo sapiens, UniProt O43364 129-215, R185K), sequence (O43364 129-215 R185K): as the sequence (O43364 129-215 R185T) above, with T57K counted along it
HOXB6 (Homo sapiens, UniProt P17509 132-218), sequence (P17509 132-218): as the sequence (P17509 132-218 K202E) above, with E71K counted along it
HOXA2 (Homo sapiens, UniProt O43364 129-215), sequence (O43364 129-215): as the sequence (O43364 129-215 R185T) above, with T57R counted along it
ALX3 (Homo sapiens, UniProt O95076 139-225, N203S), sequence (O95076 139-225 N203S): as the sequence (O95076 139-225 L168V) above, with V30L, N65S counted along it
ALX3 (Homo sapiens, UniProt O95076 139-225, L168Q), sequence (O95076 139-225 L168Q): as the sequence (O95076 139-225 L168V) above, with V30Q counted along it
PRRX1 (Homo sapiens, UniProt P54821 80-166, F113S), sequence (P54821 80-166 F113S): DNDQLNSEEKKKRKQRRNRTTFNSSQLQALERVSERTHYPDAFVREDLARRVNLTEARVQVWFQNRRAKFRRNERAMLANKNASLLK
MSX2 (Homo sapiens, UniProt P35548 130-214, R199I), sequence (P35548 130-214 R199I): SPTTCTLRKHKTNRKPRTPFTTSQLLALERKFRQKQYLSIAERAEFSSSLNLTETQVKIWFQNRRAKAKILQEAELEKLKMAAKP
PRRX1 (Homo sapiens, UniProt P54821 80-166), sequence (P54821 80-166): as the sequence (P54821 80-166 F113S) above, with S34F counted along it

In the case of GGACCGCC, the binding signal with CRX [1] is 8.02 upbm affinity estimate (log intensity, higher = more binding, comparable within an allelic series); in the assay with PRRX1 [2], 9.27 upbm affinity estimate (log intensity, higher = more binding, comparable within an allelic series); with HOXB6 [3], 8.98 upbm affinity estimate (log intensity, higher = more binding, comparable within an allelic series); in the assay with HOXA2 [4], 7.28 upbm affinity estimate (log intensity, higher = more binding, comparable within an allelic series); with CRX [5], 8.13 upbm affinity estimate (log intensity, higher = more binding, comparable within an allelic series); in the assay with PITX2 it was 7.63 upbm affinity estimate (log intensity, higher = more binding, comparable within an allelic series). The binding signal in the assay with HOXA2 [6] is 10.2 upbm affinity estimate (log intensity, higher = more binding, comparable within an allelic series); with HOXA2 [7] it was 10.4 upbm affinity estimate (log intensity, higher = more binding, comparable within an allelic series); with CRX [8], 8.16 upbm affinity estimate (log intensity, higher = more binding, comparable within an allelic series); with PRRX1 [9], 9.42 upbm affinity estimate (log intensity, higher = more binding, comparable within an allelic series); in the assay with HOXA2 [10], 7.23 upbm affinity estimate (log intensity, higher = more binding, comparable within an allelic series); with HOXB6 [11], 9.08 upbm affinity estimate (log intensity, higher = more binding, comparable within an allelic series).
Take AGGATTAT: the binding signal with CRX [1] was 13.4 upbm affinity estimate (log intensity, higher = more binding, comparable within an allelic series); in the assay with CRX [5], 13.5 upbm affinity estimate (log intensity, higher = more binding, comparable within an allelic series); with PITX2, 13.2 upbm affinity estimate (log intensity, higher = more binding, comparable within an allelic series); with CRX [8] it was 13.5 upbm affinity estimate (log intensity, higher = more binding, comparable within an allelic series).
Turning to GCAAGGAC, the binding signal with CRX [1] was 8.57 upbm affinity estimate (log intensity, higher = more binding, comparable within an allelic series); in the assay with CRX [5], 8.32 upbm affinity estimate (log intensity, higher = more binding, comparable within an allelic series); with ALX1 [12], 6.53 upbm affinity estimate (log intensity, higher = more binding, comparable within an allelic series); in the assay with ALX1 [13], 6.6 upbm affinity estimate (log intensity, higher = more binding, comparable within an allelic series); with CRX [8], 8.3 upbm affinity estimate (log intensity, higher = more binding, comparable within an allelic series); in the assay with ALX1 [14], 6.36 upbm affinity estimate (log intensity, higher = more binding, comparable within an allelic series).
ATAATCCA: the binding signal in the assay with CRX [1] was 13.2 upbm affinity estimate (log intensity, higher = more binding, comparable within an allelic series); with CRX [5] it was 13.3 upbm affinity estimate (log intensity, higher = more binding, comparable within an allelic series); in the assay with PITX2, 13 upbm affinity estimate (log intensity, higher = more binding, comparable within an allelic series); in the assay with CRX [8], 13.3 upbm affinity estimate (log intensity, higher = more binding, comparable within an allelic series).
As to GGATTACC, the binding signal in the assay with CRX [1] is 13.3 upbm affinity estimate (log intensity, higher = more binding, comparable within an allelic series); with CRX [5], 13.3 upbm affinity estimate (log intensity, higher = more binding, comparable within an allelic series); with PITX2 it was 13.1 upbm affinity estimate (log intensity, higher = more binding, comparable within an allelic series); with CRX [8], 13.3 upbm affinity estimate (log intensity, higher = more binding, comparable within an allelic series).
For the sequence CGTCTGTC, the binding signal in the assay with CRX [1] is 8.37 upbm affinity estimate (log intensity, higher = more binding, comparable within an allelic series); in the assay with CRX [5] it was 8.33 upbm affinity estimate (log intensity, higher = more binding, comparable within an allelic series); with NKX2-6 [15] it was 9.53 upbm affinity estimate (log intensity, higher = more binding, comparable within an allelic series); with NKX2-6 [16], 9.5 upbm affinity estimate (log intensity, higher = more binding, comparable within an allelic series); with CRX [8], 8.42 upbm affinity estimate (log intensity, higher = more binding, comparable within an allelic series).
On to CCTCTGAC, for which the binding signal in the assay with CRX [1] is 7.95 upbm affinity estimate (log intensity, higher = more binding, comparable within an allelic series); in the assay with CRX [5] it was 8.28 upbm affinity estimate (log intensity, higher = more binding, comparable within an allelic series); with PITX2, 7.92 upbm affinity estimate (log intensity, higher = more binding, comparable within an allelic series); with CRX [8] it was 8.19 upbm affinity estimate (log intensity, higher = more binding, comparable within an allelic series).
As to AGGTGCGG, the binding signal with CRX [1] was 8.42 upbm affinity estimate (log intensity, higher = more binding, comparable within an allelic series); with CRX [5], 8.46 upbm affinity estimate (log intensity, higher = more binding, comparable within an allelic series); with ALX3 [17] it was 7.78 upbm affinity estimate (log intensity, higher = more binding, comparable within an allelic series); in the assay with ALX3 [18], 7.66 upbm affinity estimate (log intensity, higher = more binding, comparable within an allelic series); in the assay with ALX3 [19], 7.81 upbm affinity estimate (log intensity, higher = more binding, comparable within an allelic series); with ALX3 [20] it was 7.75 upbm affinity estimate (log intensity, higher = more binding, comparable within an allelic series). Moreover, the binding signal was 8.35 upbm affinity estimate (log intensity, higher = more binding, comparable within an allelic series) with CRX [8] and 7.79 upbm affinity estimate (log intensity, higher = more binding, comparable within an allelic series) in the assay with ALX3 [21].
In the case of ACGCCAGC, the binding signal with CRX [1] was 8.41 upbm affinity estimate (log intensity, higher = more binding, comparable within an allelic series); with CRX [5], 8.28 upbm affinity estimate (log intensity, higher = more binding, comparable within an allelic series); in the assay with NKX2-6 [15], 9.57 upbm affinity estimate (log intensity, higher = more binding, comparable within an allelic series); with NKX2-6 [16], 9.3 upbm affinity estimate (log intensity, higher = more binding, comparable within an allelic series); in the assay with CRX [8] it was 8.46 upbm affinity estimate (log intensity, higher = more binding, comparable within an allelic series).
In the case of GGAGATTA, the binding signal in the assay with CRX [1] was 13.2 upbm affinity estimate (log intensity, higher = more binding, comparable within an allelic series); in the assay with CRX [5], 13.2 upbm affinity estimate (log intensity, higher = more binding, comparable within an allelic series); with PITX2, 12.9 upbm affinity estimate (log intensity, higher = more binding, comparable within an allelic series); with CRX [8], 13.1 upbm affinity estimate (log intensity, higher = more binding, comparable within an allelic series).
Regarding CGCGCCAG, the binding signal with CRX [1] is 8.61 upbm affinity estimate (log intensity, higher = more binding, comparable within an allelic series); with CRX [5], 8.52 upbm affinity estimate (log intensity, higher = more binding, comparable within an allelic series); in the assay with MSX2 [22], 9.5 upbm affinity estimate (log intensity, higher = more binding, comparable within an allelic series); with MSX2 [23], 9.73 upbm affinity estimate (log intensity, higher = more binding, comparable within an allelic series); with MSX2 [24], 9.71 upbm affinity estimate (log intensity, higher = more binding, comparable within an allelic series); with CRX [8] it was 8.44 upbm affinity estimate (log intensity, higher = more binding, comparable within an allelic series).
As to GGGATTAA, the binding signal is 13.7 upbm affinity estimate (log intensity, higher = more binding, comparable within an allelic series) in the assay with CRX [1]; 13.8 upbm affinity estimate (log intensity, higher = more binding, comparable within an allelic series) in the assay with CRX [5]; 13.6 upbm affinity estimate (log intensity, higher = more binding, comparable within an allelic series) in the assay with PITX2; 13.7 upbm affinity estimate (log intensity, higher = more binding, comparable within an allelic series) in the assay with CRX [8].
Consider AAGGATTA, for which the binding signal with CRX [1] is 13.4 upbm affinity estimate (log intensity, higher = more binding, comparable within an allelic series); with CRX [5] it was 13.4 upbm affinity estimate (log intensity, higher = more binding, comparable within an allelic series); with PITX2, 13.2 upbm affinity estimate (log intensity, higher = more binding, comparable within an allelic series); with CRX [8] it was 13.4 upbm affinity estimate (log intensity, higher = more binding, comparable within an allelic series).
As to GGGGATTA, the binding signal in the assay with CRX [1] was 13.7 upbm affinity estimate (log intensity, higher = more binding, comparable within an allelic series); with CRX [5] it was 13.8 upbm affinity estimate (log intensity, higher = more binding, comparable within an allelic series); with PITX2 it was 13.5 upbm affinity estimate (log intensity, higher = more binding, comparable within an allelic series); in the assay with CRX [8] it was 13.8 upbm affinity estimate (log intensity, higher = more binding, comparable within an allelic series).
